From PubChem
Rows were chosen to be rich in hits. Some 19% of all compounds tested hit in one or more screens of this group.
HT1080NT lethal: kills 2HG-producing HT-1080-NT fibrosarcoma cells | HT-1080-NT fibrosarcoma viability, CellTiter-Glo ATP luminescence, 48 h | Potency, µM (doses to about 46.1 µM), usual class: cytotoxic | hit rate 1.6% among 360,000 | AID 686970;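 note: NT is the 2HG producing partner of a matched IDH1 knockdown line; nearly all actives have a fitted effect of over 55% in size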
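750 cells/well, RPMI + 5% FBS; 2 h settle, compound pin-transfer, 48 h at 37 degrees C. CellTiter-Glo 10 min RT, luminescence. Normalized to DMSO and media-only wells.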
HT1080 IDH1KD tx: kills HT-1080 cells with IDH1 knockdown. HT-1080 IDH1 knockdown viability, ATP luminescence, 48 h. Potency, µM (highest dose often 46.1 µM), actives largely listed as cytotoxic. hit rate 2% among 360,000. AID 686971
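HT-1080-IDH1KD cells (IDH1 knocked down), 750/well in RPMI with 5% FBS, treated with compound 48 h at 37 degrees C. Viability by CellTiter-Glo luminescence, normalised to DMSO and no-cell wells; concentration-response curves classed.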
DT40 TDP1 no CPT: qHTS for Inhibitors of human tyrosyl-DNA phosphodiesterase 1 (TDP1): qHTS in cells in absence of CPT; DT40 Tdp1-/- hTDP1 cells, no CPT, ATP luminescence, 48 h; Potency, µM (highest dose often 46.2 µM), usual class: inhibitors; hit rate 15% among 420,000; note: nearly all actives have a fitted effect of over 55% in size
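Stably hTDP1-transfected Tdp1-null chicken DT40 cells were treated with library compounds minus camptothecin and grown for at least 48 hr at 37 °C, after which cellular ATP was quantified by luminescence.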
KB-3-1 cytotox: kills parental KB-3-1 adenocarcinoma cells | KB-3-1 viability, CellTiter-Glo ATP luminescence, 72 h | Potency, µM (series often up to 46.1 µM), most hits filed as cytotoxic | hit rate 1.4% among 400,000; note: nearly all actives have a fitted effect of over 60% in size
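Screening of KB-3-1 cells (DMEM, 10% FBS, phenol-red free) ran from lowest to highest compound concentration; after 72 h at 37 °C viability was read luminescently and curves fitted.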
DT40 TDP1 CPT: DT40-hTDP1 cell growth loss with CPT. chicken DT40 Tdp1-/-;hTDP1 cells + 20 nM CPT, ATP luminescence, 48 h. Potency, µM (highest dose often 46.2 µM), usual class: inhibitors. hit rate 12% among 420,000. AID 686979; note: nearly all actives have a fitted effect of over 55% in size
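Cell growth measured by CellTiter-Glo luminescence after a minimum 48 h, 37 C compound exposure with 20 nM CPT in Tdp1-knockout DT40 cells stably expressing hTDP1, seeded 400/well; qHTS titration format.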
KB-V1 MDR tox: kills drug-selected multidrug resistant KB-V1 cells | KB-V1 MDR cells viability, CellTiter-Glo, 72 h | Potency, µM (highest dose often 46.1 µM), hits mostly cytotoxic | hit rate 3.4% among 400,000 | AID 1347076; note: nearly all actives have a fitted effect of over 60% in size
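Luminescent ATP read-out (CellTiter-Glo, 10 min) measures survival of drug-selected KB-V1 MDR cells after 72 h, 37 degrees C compound exposure. Medium: phenol-red-free DMEM, 10% FBS. Values from fitted concentration-response curves.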
Hits are given with their value; – = inactive; ? = inconclusive; · = not tested or not shown; [ ] = remark or other dose. Calls come from the whole dose curve; as a rule, active = well fitted curve in the direction sought with a large enough effect; inconclusive = small, poorly fitted or top-dose-only effect, or another doubt; inactive = no such curve, though single readings can be large; an effect the other way counts as inactive or inconclusive.

SMILES | HT1080NT lethal | HT1080 IDH1KD tx | DT40 TDP1 no CPT | KB-3-1 cytotox | DT40 TDP1 CPT | KB-V1 MDR tox
COc1ccc(NS(=O)(=O)c2ccc(OC)c(N(C)S(=O)(=O)c3ccc(Cl)cc3)c2)cc1 | 14µM | ? | 6.5µM | – | 10µM | ?
O=C(NNC(=S)Nc1ccc(Cl)cc1Cl)C1CC1 | – | – | – | – | – | ?
CCc1cccc(-n2c(C)nc3c(cnn3-c3ccc(Cl)cc3)c2=O)c1 | · | · | 4.1µM | ? | 5.8µM | ?
COC(=O)c1ccc2nc(-c3ccco3)c(Cc3cccc(F)c3)n2c1 | ? | ? | 18µM | – | 16µM | –
CCOc1ccc(N(CC(=O)NN=C2CCN(C)CC2)S(=O)(=O)c2ccc(Br)cc2)cc1 | – | – | – | – | ? | –
O=C(COC(=O)C1CCN(c2ccc(C(F)(F)F)cn2)CC1)NCc1ccc(F)cc1 | – | – | – | – | – | –
Cc1ccc(-c2csc(NC(=O)CSc3nc4ccccc4c(=O)n3CCCN(C)C)n2)cc1 | ? | 23.1µM | 14.6µM | ? | 10.3µM | ?
COc1ccc(-c2cc(CNc3nc(NC(C)C)nc4cc(-c5ccccc5)sc34)on2)cc1 | 10.3µM | 11.6µM | 3.66µM | ? | 4.11µM | 20.6µM
COc1ccc(N(C)S(=O)(=O)c2cccc(C(=O)N3CCN(S(=O)(=O)c4ccc(C)cc4)CC3)c2)cc1 | – | – | ? | – | 26µM | ?
CCOC(=O)[C@@H]1[C@H]2COc3cc(OC)ccc3[C@H]2N2C(=O)N(c3cccc(F)c3)C(=O)[C@]12C | – | – | ? | – | ? | –
COc1cc(OC)c(NC(=O)C(=O)CC(=O)c2ccc(C)cc2C)cc1Cl | – | – | 2.59µM | ? | 4.61µM | ?
C=C(C)COc1ccc(-c2ncncc2-c2ccc(Cl)cc2)c(O)c1 | – | – | – | – | – | –
COc1ccccc1C(=O)N1[C@@H](C(C)C)COc2cc(Br)ccc2S1(=O)=O | – | – | 16µM | – | ? | ?
COc1cccc(NC(=O)c2oc3ccccc3c2NC(=O)COc2ccccc2C)c1 | · | · | – | – | – | –
C=CCn1cnc2c(c1=O)c1nc3ccccc3nc1n2/N=C/c1ccccn1 | – | – | 21µM | – | 16µM | ?
COc1ccccc1-c1nccc(-n2ccnc2)n1 | · | · | – | · | – | ·
CCCCn1c(NC(=O)c2ccco2)c(S(=O)(=O)c2ccc(C)cc2)c2nc3ccccc3nc21 | ? | – | ? | – | ? | ?
COc1cc(/C=N/NC(=O)CCN2CCCCC2)ccc1O | – | – | – | – | – | –
O=C(Nc1nnc(-c2ccco2)o1)C1CC1 | – | – | – | – | – | –
Cc1cccc(NC(=O)CSc2nnc(CNC(=O)c3ccco3)o2)c1 | – | – | – | – | – | –
Cc1oc(-c2cccc(Cl)c2)nc1CN1CCCC(C(=O)NCc2ccco2)C1 (configuration not stated) | – | – | ? | – | ? | –
COCCNC(=O)c1sc2ncccc2c1-n1c(C)ccc1C | · | · | ? | – | 18µM | –
O=C1CCN(S(=O)(=O)c2ccccc2)C2CCCCC12 (configuration not stated) | – | – | ? | – | – | ?
COc1ccc2c(c1)C(C)(Cc1ccc(C(=O)c3ccccc3)cc1)C(=O)N2 (configuration not stated) | – | – | ? | – | ? | –
CCOc1c(Br)cc(C2CC(=O)Nc3cc(OC)c(OC)cc32)cc1OC (configuration not stated) | – | ? | 23µM | – | ? | –
SMILES | HT1080NT lethal | HT1080 IDH1KD tx | DT40 TDP1 no CPT | KB-3-1 cytotox | DT40 TDP1 CPT | KB-V1 MDR tox
Cc1cc(-c2cccs2)c2c(n1)sc1c(=O)[nH]c(=O)[nH]c12 | – | – | ? | – | 16µM | ?
COc1cccc(-c2cncnc2NCCc2c[nH]c3ccc(OC)cc23)c1 | · | · | 21µM | · | 23µM | ·
COc1ccc(OC)c(CC(=O)NC(c2ccccc2)c2ccccc2)c1 | – | – | – | – | – | –
COC(=O)c1cccc(-c2cc(Cl)c3c(c2)CC(CNC(=O)c2cccnc2)O3)c1 (configuration not stated) | · | · | ? | · | –[9.04 µM] | ·
O=C(NCc1ccncc1)c1nc(-c2ccc(C(F)(F)F)cc2)no1 | – | ? | 8.2µM | ? | 15µM | ?
Cc1cc(/C=C2\SC(=S)NC2=O)c(C)n1-c1ccc(O)cc1 | ? | ? | – | ? | – | –
COc1ccc(-n2c(-c3ccccc3F)nc3c(cnn3-c3ccc(C)cc3)c2=O)cc1 | · | · | 13µM | · | 21µM | ·
O=S(=O)(c1ccc(NCCOc2ccccc2)nc1)N1CCCC1 | – | – | – | – | – | 21µM
CCCOc1ccccc1C(=O)N(Cc1ccco1)C1CCS(=O)(=O)C1 (configuration not stated) | – | – | 18µM | – | ? | –
CCC(C(=O)Nc1nnc2n1CCS2)c1ccccc1 (configuration not stated) | · | · | – | – | – | ?
Cc1ccc(NC(=O)C2CCN(C(=O)c3cnn(-c4ccccc4)c3-n3cccc3)CC2)cc1 | · | · | 13µM | ? | ? | –
COc1ccc2c(c1)CCc1cnc(-n3ncc(C(=O)NCCCc4ccncc4)c3C)nc1-2 | · | · | 18µM | · | –[9.04 µM] | ·
O=C(O)Cc1ccc(S(=O)(=O)Nc2ccccc2C(=O)O)cc1 | – | – | – | – | – | –
COc1ccc(NC2=C(c3ccc(OC)cc3)C(=O)c3ccccc32)cc1 | – | – | ? | – | 3.7µM | 5.2µM
COc1ccc(CNC(=O)c2cc3c(=O)n(Cc4cccnc4)ccc3nc2C)cc1 | · | · | – | – | – | –
COc1cccc(C2C(C(=O)OC(C)C)=C(C)N=c3s/c(=C\c4ccc(C(=O)O)cc4)c(=O)n32)c1 (configuration not stated) | – | – | 18µM | – | – | –
COc1ccccc1CNC(=O)COC(=O)c1cc(=O)c2ccccc2o1 | – | – | – | – | – | –
CCOC(=O)CNC(=O)N1CCCC(N(C)CCc2ccccc2)C1 (configuration not stated) | – | – | – | – | – | –
O=C(Nc1ccc(OC(F)(F)F)cc1)N1CCN(c2ccnc3cc(Cl)ccc23)CC1 | ? | ? | 5.17µM | ? | 4.61µM | –
CNC(=O)c1ccc(Nc2nnc(-c3ccc(C)c(S(=O)(=O)N4CCCCC4)c3)c3ccccc23)cc1 | · | · | – | – | – | ?
O=C(Cn1cc(SCc2ccc(F)cc2)c2ccccc21)N1CCOCC1 | – | – | 16µM | – | ? | –
Cc1ccc(C)c(NC(=O)C2CCCN(S(=O)(=O)c3c(C)nn(C)c3C)C2)c1 (configuration not stated) | – | – | 18µM | – | ? | –
COc1ccc(-c2cn3c(C)c(C(=O)Nc4cccc(C)n4)sc3n2)cc1 | – | – | 23µM | – | ? | 21µM
CC(/C=N/NC(=O)NC1CCCCC1)=C\c1ccccc1 | – | – | 20.6µM | – | 20.6µM | –
